In the library only some 17% were active in any assay of this set; here they are far more common.
HT1080-NT tox: qHTS for induction of synthetic lethality in tumor cells producing 2HG: qHTS for the HT-1080-NT fibrosarcoma cell line; 360,000 tested, 1.6% active; Potency, µM (series often up to 46.1 µM), inactives show at the top dose activity, negative = less viability, hits mostly cytotoxic; HT-1080-NT fibrosarcoma viability, CellTiter-Glo ATP luminescence, 48 h;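 further: NT is the 2HG producing partner of a matched IDH1 knockdown line; 0% = DMSO-treated cells and -100% = media-only wells without cells; nearly all actives have a fitted effect of over 55% in size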
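Viability of the 2HG-overproducing fibrosarcoma line after 48 hours of compound exposure at 37 degrees C was determined by luminescence with CellTiter-Glo, and concentration-effect curves were then fitted and categorized.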
HT1080 IDH1KD tx: qHTS for induction of synthetic lethality in tumor cells producing 2HG: qHTS for the HT-1080-IDH1KD cell line. HT-1080 IDH1 knockdown viability, ATP luminescence, 48 h. Potency, µM (titrated, usually from 46.1 µM), without a hit: at the top dose activity, negative = toxicity, actives largely listed as cytotoxic. 360,000 tested, 2% active. AID 686971, 2013;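 further: 0% = DMSO wells and -100% = cell-free medium wells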
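In this qHTS, HT-1080 cells depleted of IDH1 are exposed for 48 h at 37 °C to compound titrations. Toxicity is scored from CellTiter-Glo luminescence, with DMSO as full viability and medium alone as none.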
DT40 TDP1 no CPT: qHTS for Inhibitors of human tyrosyl-DNA phosphodiesterase 1 (TDP1): qHTS in cells in absence of CPT; Potency, µM (titrated, usually from 46.2 µM), without a hit: at the top dose activity change, negative = growth inhibition, most hits filed as inhibitors; 420,000 tested, 15% active; AID 686978, 2013; DT40 Tdp1-/- hTDP1 cells, no CPT, ATP luminescence, 48 h; further: on the % scale 0 is the no-effect control and ±100 the full control effect; nearly all actives have a fitted effect of over 55% in size
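A cellular qHTS used chicken DT40 cells lacking endogenous Tdp1 but carrying stably transfected human TDP1. Compounds were applied without camptothecin, and cell growth kinetics were judged by ATP-dependent luminescence after ≥48 hr.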
DT40 TDP1 CPT: qHTS for Inhibitors of human tyrosyl-DNA phosphodiesterase 1 (TDP1): qHTS in cells in presence of CPT; AID 686979, 2013; Potency, µM (doses to about 46.2 µM), for inactives: at the top dose activity change, negative = growth inhibition, usual class: inhibitors; 420,000 tested, 12% active; chicken DT40 Tdp1-/-;hTDP1 cells + 20 nM CPT, ATP luminescence, 48 h; further: on the % scale 0 is the no-effect control and ±100 the full control effect; nearly all actives have a fitted effect of over 55% in size
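Cell growth measured by CellTiter-Glo luminescence after a minimum 48 h, 37 C compound exposure with 20 nM CPT in Tdp1-knockout DT40 cells stably expressing hTDP1, seeded 400/well; qHTS titration format.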
HepG2 tox: qHTS for Inhibitors of TGF-b: Cytotox Counterscreen. HepG2 CAGA-GFP viability, ATP luminescence, 18 h. Potency, µM (top dose mostly 46.1 µM), for inactives: top-dose activity change, negative = cytotoxicity, usual class: cytotoxic. 410,000 tested, 0.76% active
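HepG2 CAGA-GFP cells (1000/well, DMEM with 1% FBS) received compound, then TGF-beta at 500 pg/mL final, and were incubated 18 hours at 37 degrees C. Viability was read by CellTiter-Glo luminescence. Media-only wells were set as complete cell-killing and DMSO as no toxicity.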
TGFb SMAD3 inh: qHTS for Inhibitors of TGF-b; HepG2 CAGA-GFP TGF-b/SMAD3 reporter, GFP fluorescence, 18 h; TGF-beta stimulated, 500 pg/mL final; Potency, µM (doses to about 46.1 µM), without a hit: at the highest dose activity, negative = inhibition, usual class: inhibitors; 410,000 tested, 1.2% active; AID 588855, 2011; further: on the % scale 0 is the no-effect control and ±100 the full control effect; nearly all actives have a fitted effect of over 65% in size
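TGF-beta reporter screen: HEPG2 CAGA-GFP, 1% FBS, 500 pg/mL TGF-beta final, 18 h; per-cell GFP summed per well; curves fitted and categorized by class.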
* = called active by the depositor; [ ] = another dose, or the depositor's remark. The call rests on the fitted dose curve; in most records, active means well fitted curve in the direction sought with a large enough effect; inconclusive means small, poorly fitted or top-dose-only effect, or another doubt; inactive means no such curve, though single readings can be large; an effect the other way counts as inactive or inconclusive. Potency means the concentration at half of the fitted maximal effect.

C[C@H](NC(=O)c1ccccc1)C(=O)OCC(=O)Nc1sccc1C(N)=O was read as HT1080-NT tox 0%, HT1080 IDH1KD tx -3%, DT40 TDP1 no CPT -11%, DT40 TDP1 CPT -4%, HepG2 tox -23% and TGFb SMAD3 inh 3%.
`CN(CC(=O)Nc1ccc(Cl)cc1)C(=O)c1cccc(S(=O)(=O)N2CCN(Cc3ccccc3)CC2)c1` gave HT1080-NT tox -2%, HT1080 IDH1KD tx -24%, DT40 TDP1 no CPT 5.2µM*, DT40 TDP1 CPT 5.8µM*, HepG2 tox -29% and TGFb SMAD3 inh 0%.
Screening CN(C)S(=O)(=O)Oc1ccc(C(=O)Nc2cccc(Cl)c2)cc1 returned HT1080-NT tox 2%, HT1080 IDH1KD tx -6%, DT40 TDP1 no CPT -18%, DT40 TDP1 CPT 24%, HepG2 tox -18% and TGFb SMAD3 inh -8%.
Screening CCN1C(=O)[C@H]2[C@@H](c3ccc(C(F)(F)F)cc3)N[C@]3(CCCN(Cc4ccc(Cl)cc4)C3=O)[C@H]2C1=O returned HT1080-NT tox -10%, HT1080 IDH1KD tx 7%, DT40 TDP1 no CPT 18µM*, DT40 TDP1 CPT 18µM*, HepG2 tox -26% and TGFb SMAD3 inh 5%.
Screening COc1ccccc1CNC(=O)C[C@H]1CC[C@@H]2[C@H](COC[C@H](O)CN2Cc2ccc3c(c2)OCO3)O1 returned HT1080-NT tox 2%, HT1080 IDH1KD tx 0%, DT40 TDP1 no CPT inconclusive and DT40 TDP1 CPT inconclusive.
`CC[C@H](C)C(C(=O)N1CCN(C(=O)OC(C)(C)C)CC1)n1cc(C(CC(C)C)NC(=O)OC(C)(C)C)nn1` (stereo partly drawn) gave HT1080-NT tox 7%, HT1080 IDH1KD tx 5%, DT40 TDP1 no CPT inconclusive, DT40 TDP1 CPT 23µM*, HepG2 tox -4% and TGFb SMAD3 inh inconclusive.
Screening C/C=C(\C)C(=O)NCCN1Cc2ccccc2OC(c2ccccc2OC)C1 (stereo not drawn) returned DT40 TDP1 no CPT -27% and DT40 TDP1 CPT -7%[9.04 µM].
Screening CC(C)(C)[C@H]1COC(=O)[C@@H](Cc2ccc(F)cc2)CC/C=C/C[C@@H](CC(=O)N[C@H](CO)Cc2ccccc2)C(=O)N1 returned HT1080-NT tox -17%, HT1080 IDH1KD tx -7%, DT40 TDP1 no CPT 18µM*, DT40 TDP1 CPT 8.2µM*, HepG2 tox -27% and TGFb SMAD3 inh inconclusive.
For CCCOc1ccc(C(=O)NNC(=S)NC(=O)c2cc(-c3ccc(Cl)cc3)nc3ccccc23)cc1 the results were HT1080-NT tox inconclusive, HT1080 IDH1KD tx inconclusive, DT40 TDP1 no CPT 12µM*, DT40 TDP1 CPT 23µM*, HepG2 tox -31% and TGFb SMAD3 inh -13%.
`C=CC[C@@H](CC(=O)N[C@@H](CO)Cc1ccccc1)C(=O)N[C@@H](COC(=O)[C@H](CC=C)CC(=O)OC(C)(C)C)Cc1c[nH]c2ccccc12` gave HT1080-NT tox -19%, HT1080 IDH1KD tx -22%, DT40 TDP1 no CPT 21µM*, DT40 TDP1 CPT inconclusive, HepG2 tox -64% and TGFb SMAD3 inh inconclusive.
CCOc1ccccc1CNC(=O)C1CCN(C(=O)N2CC(CC)Oc3ccc(C)cc32)CC1 (stereo not drawn) was read as DT40 TDP1 no CPT 18µM*, DT40 TDP1 CPT 13µM*, HepG2 tox -39% and TGFb SMAD3 inh 10µM*.
Screening CCOC(=O)C1(Cc2cccc(Cl)c2)CCCN(C(=O)c2cnn(CC)c2)C1 (stereo not drawn) returned HT1080-NT tox 0%, HT1080 IDH1KD tx -4%, DT40 TDP1 no CPT -20%, DT40 TDP1 CPT -17%, HepG2 tox -84% and TGFb SMAD3 inh inconclusive.
CS(=O)(=O)Nc1cccc(-c2ccc3ncnc(Nc4ccccc4)c3c2)c1 was read as DT40 TDP1 no CPT 21µM* and DT40 TDP1 CPT inconclusive.
Screening Cc1ccc([C@H]2N[C@]3(CCCN(Cc4ccccc4)C3=O)[C@H]3C(=O)N(C)C(=O)[C@@H]23)cc1 returned HT1080-NT tox 1%, HT1080 IDH1KD tx 2%, DT40 TDP1 no CPT inconclusive, DT40 TDP1 CPT -17%, HepG2 tox 15% and TGFb SMAD3 inh -5%.
For O=C(Nc1nc2ccccc2n1CCOc1ccccc1)c1ccco1 the results were HT1080-NT tox -17%, HT1080 IDH1KD tx -25%, DT40 TDP1 no CPT 15µM*, DT40 TDP1 CPT 15µM*, HepG2 tox -24% and TGFb SMAD3 inh inconclusive.
Screening Cc1ccccc1-c1cnc(C(O)c2ccc(Cl)cc2C)[nH]1 (stereo not drawn) returned HT1080-NT tox inconclusive, HT1080 IDH1KD tx -26%, DT40 TDP1 no CPT inconclusive, DT40 TDP1 CPT inconclusive, HepG2 tox -23% and TGFb SMAD3 inh -42%.
O=C(Nc1cccc(-c2cn3ccccc3n2)c1)c1cccc(Cl)c1 was read as HT1080-NT tox inconclusive, HT1080 IDH1KD tx inconclusive, DT40 TDP1 no CPT 18µM*, DT40 TDP1 CPT inconclusive, HepG2 tox -101% and TGFb SMAD3 inh inconclusive.
Screening CCOc1ccc(CN(C)C(=O)CN2C(=O)NC(c3ccccc3)(c3ccccc3)C2=O)cc1 returned HT1080-NT tox inconclusive, HT1080 IDH1KD tx inconclusive, DT40 TDP1 no CPT inconclusive, DT40 TDP1 CPT inconclusive, HepG2 tox -12% and TGFb SMAD3 inh inconclusive.
For O=C(Nc1cccc(Cl)c1)c1ccc(F)c(S(=O)(=O)NCc2ccc3c(c2)OCO3)c1 the results were HT1080-NT tox -23%, HT1080 IDH1KD tx -24%, DT40 TDP1 no CPT 26µM*, DT40 TDP1 CPT -22%, HepG2 tox 0% and TGFb SMAD3 inh inconclusive.

Screening results as filed in PubChem.
